# Measurements taken from PubChem BioAssay (NCI).
# “And” between values parts separate entries of the source, which are not always exact repeats. Equal values may be shown once. About 79,000 compounds went through this panel and 15% of them were active in at least one assay; those are over-represented in the sample as a whole. Some structures have more than one record in an assay (separate samples or runs), and their calls can disagree. The source made the active and inactive calls. No stated cut-off is given here; in the data, active means growth inhibition above about 70%; inactive means the rest.
# Test: NCI Yeast Anticancer Drug Screen. Data for the cln2 rad14 strain (AID 165);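 further: 0% = growth equal to vehicle treated cultures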
# Details: S. cerevisiae cln2 rad14 strain, stronger effect = higher value
# Description: Growth inhibition of yeast strains with defined genetic alterations is measured as a screen for potential anti-cancer activity. Selected strains with alterations in DNA damage repair or cell cycle control were exposed to compounds and growth inhibition was measured relative to vehicle treated controls. The strain used in this assay is cln2 rad14
# [1] = at 5.0 µM (retest, dose inferred, filed as 0.5)
# [2] = at 50.0 µM (retest, dose inferred, filed as 5.0)
Structure (SMILES),growth inhibition [1],growth inhibition [2],growth inhibition (at 50.0 µM)
Cc1c2cccc(Sc3ccccc3)c2c2c3c(cccc13)[S+](c1ccccc1)C2 (configuration not stated),7% (inactive),96% (active),93.4% (active)
CC(=O)OC1CC2C(C)(C)C(=O)C=C[C@]2(C)C2CCC3(C)C(=CCC3[C@H](CO)C[C@H](O)C(=O)C(C)(C)O)[C@]12C (some centres not stated),32% (inactive),43% (inactive),26.6% (inactive)
O=C(CSC(=S)N1CCCCC1)Nc1nc2c(s1)CCCC2,11% (inactive),70% (active),72.2% (active)
Cc1c(C)c(C)c(CSC(=N)N)c(C)c1C,8% (inactive),100% (active),86.1% (active)
CCOC(=O)C1=C(C)NC(C)=C(C(=O)OCCNC(=O)c2ccc(N=[N+]=[N-])cc2)C1c1ccccc1C(F)(F)F (configuration not stated),4% (inactive),19% (inactive),2.85% (inactive)
O=C(O)Cc1cc(F)ccc1C(=O)O,-2% (inactive),5% (inactive),94.5% (active)
COc1c(O)c(C=O)c(Br)c(C=O)c1O,12% (inactive),95% (active),66.5% (inactive)
O=C(O)CNC(=S)Nc1ccccc1,63% (inactive),92% (active),36.6% (inactive) and 42% (inactive)
CC(C)(C)[Si](C)(C)OCC1CCC(n2cnc3c(NC(=O)c4ccccc4)ncnc32)O1 (configuration not stated),-4% (inactive),30% (inactive),42.2% (inactive)
CC1=C(C(=O)NCc2ccccc2)C(c2ccccc2)C(C(=O)NCc2ccccc2)=C(C)N1,-7% (inactive),51% (inactive),11.4% (inactive)
COC(=O)C1(C)CCc2c(ccc3ccccc23)C1=O (configuration not stated),-10% (inactive),12% (inactive),1.75% (inactive)
COc1ccc(/C=C/C(=O)c2ccccc2)cc1OC,30% (inactive),34% (inactive),-16.2% (inactive) and 58.3% (inactive)
C#CCN(Cc1ccc2nc(N)[nH]c(=O)c2c1)c1ccc(C(=O)NC(CCC(=O)O)C(=O)O)cc1 (configuration not stated),0% (inactive) and 14% (inactive),17% (inactive) and 78% (active),30.1% (inactive) and 16.3% (inactive)
Cc1nc2c(Br)cc(Br)cc2c(=O)n1-c1ccccc1NC1OCC(O)C(O)C1O (configuration not stated),40% (inactive) and -2% (inactive),95% (active) and 85% (active),91.5% (active) and 60.1% (inactive)
